A selection: hits, their analogues and other compounds. The true share with any hit is near 12%.
Sfp inh: Sfp phosphopantetheinyl transferase inhibition. Q9F4F7. Biochemical Sfp PPTase activity, qHTS. Potency, µM, hits mostly inhibitors. hit rate 3.5% among 310,000. AID 1490;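 also: the enzyme is Sfp with the accession as filed and its product quenches rhodamine fluorescence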
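With Hepes-Na pH 7.6 buffer containing 10 mM MgCl2, Sfp (15 nM) modified BHQ-2-YbbR (12.5 uM) using rhodamine-CoA (5 uM). Two reads 30 minutes apart at 525/598 nm yielded each well's rate.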
BAZ2B block: blocks human BAZ2B. Q9UIF8. AlphaScreen BAZ2B-H3K14Ac peptide displacement. Potency, µM (doses to about 114 µM), most hits filed as inhibitors. hit rate 4.4% among 360,000. AID 504333; also: nearly all actives have a fitted effect of over 60% in size
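In this displacement format the biotinylated H3(5-23) peptide acetylated at Lys14 serves as ligand at 50 nM, with BAZ2B at 50 nM in PBS pH 7.4 containing 0.01% Tween-20. Donor and acceptor beads are 10 ug/mL final.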
JMJD2A Tudor: JMJD2A Tudor domain (human) inhibition; O75164; AlphaScreen JMJD2A-Tudor / H3K4me3 peptide binding; Potency, µM (top dose mostly 114 µM), most hits filed as inhibitors; hit rate 4.4% among 390,000; also: nearly all actives have a fitted effect of over 50% in size
HP1b binding inh: blocks HP1-beta chromodomain binding to methylated histone tails | P83916 | AlphaScreen HP1-beta / biotin-H3K9me3 peptide binding | Potency, µM (highest dose often 114 µM), usual class: inhibitors | hit rate 0.56% among 390,000 | AID 540317; also: nearly all actives have a fitted effect of over 70% in size
Target sequence (P83916 whole entry, looked up): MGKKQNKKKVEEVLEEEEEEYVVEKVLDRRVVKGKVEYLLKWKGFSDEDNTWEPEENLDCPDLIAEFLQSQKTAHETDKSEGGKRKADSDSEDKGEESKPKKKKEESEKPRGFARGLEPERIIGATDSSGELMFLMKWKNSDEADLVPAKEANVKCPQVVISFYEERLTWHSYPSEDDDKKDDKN
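AlphaScreen: HP1-beta (50 nM) preformed 30 min with biotin-H3(1-18)K9me3 peptide (50 nM) in PBS pH 7.4, 0.01% Tween-20. Compound added for 30 min at RT, then streptavidin donor/nickel chelate acceptor beads (10 ug/mL) for 30 min.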
G9a block: blocks human histone lysine methyltransferase G9a. Potency, µM (highest dose often 102 µM), actives largely listed as inhibitors. AID 504332. G9a H3K9 monomethylation, AlphaScreen, 2 h. Q96KQ7. hit rate 8.8% among 350,000; also: nearly all actives have a fitted effect of over 75% in size
Target sequence (Q96KQ7 913-1193 limits assumed): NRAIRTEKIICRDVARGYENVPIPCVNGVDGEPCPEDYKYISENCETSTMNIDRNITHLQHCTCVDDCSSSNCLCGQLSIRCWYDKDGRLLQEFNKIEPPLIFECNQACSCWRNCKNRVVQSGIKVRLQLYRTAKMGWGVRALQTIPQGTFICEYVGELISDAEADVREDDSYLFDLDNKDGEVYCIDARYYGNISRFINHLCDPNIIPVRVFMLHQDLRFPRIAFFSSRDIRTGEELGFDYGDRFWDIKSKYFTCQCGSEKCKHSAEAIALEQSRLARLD
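Enzyme 20 nM + cpd, 15 min RT; add b-H3K9 pep 500 nM / SAM 20 uM; 2 h RT; anti-H3K9me1 Ab 0.5 ug/mL + SA donor / anti-rabbit acceptor beads 20 ug/mL each, 10 min; AlphaScreen read.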
Large screens that a line does not name were inactive. Calls follow the shape of the dose curve; as a rule, active = well fitted curve in the direction sought with a large enough effect; inconclusive = small, poorly fitted or top-dose-only effect, or another doubt; inactive = no such curve, though single readings can be large; an effect the other way counts as inactive or inconclusive.

NCCC(=O)NCCc1cnc[nH]1	JMJD2A Tudor inconclusive
O=C(OCc1ccccc1)/C(=C(\O)c1ccccc1Br)c1ccc(-c2ccccc2)cn1	BAZ2B block 56.2µM (no result: Sfp inh)
CC(=O)Nc1ccc(CN2CCCC(CCC(=O)NCc3ccccc3F)C2)cc1 (stereo not given)	none
CCCCCC(=O)Nc1cc(S(=O)(=O)N2CCOCC2)ccc1N1CCCCC1	G9a block 50.1µM (no result: Sfp inh)
O=C1c2ccccc2C(=O)N1CCCc1c[nH]c2ccccc12	BAZ2B block inconclusive, JMJD2A Tudor inconclusive, HP1b binding inh inconclusive, G9a block 50µM
CN(Cc1ccc(Br)cc1)CC(O)COc1cccc(Br)c1 (stereo not given)	BAZ2B block 79µM, JMJD2A Tudor 5µM, HP1b binding inh inconclusive, G9a block 22µM
S=c1[nH]nc(C23CC4CC(CC(C4)C2)C3)n1Cc1ccco1	BAZ2B block inconclusive, JMJD2A Tudor 50µM
COc1ccc(C(=O)Nc2sc3c(c2C(=O)O)CC(C)(C)OC3)cc1	none
c1ccc(-c2ncc3ccccn23)cc1	Sfp inh 16µM, G9a block 79µM
O=C(C1CCCCN1S(=O)(=O)c1ccccc1[N+](=O)[O-])N1CCCC1 (stereo not given)	BAZ2B block inconclusive
COc1ccc2nc(NNC(=O)C3COc4ccccc4O3)sc2c1 (stereo not given)	Sfp inh 79µM, G9a block inconclusive
CN(C1CCS(=O)(=O)C1)S(=O)(=O)c1ccccc1 (stereo not given)	Sfp inh 11µM (no result: G9a block)
Cc1[nH]c2ccccc2c1[C@H]1[C@@H](CC#N)C1(C)C	Sfp inh inconclusive, BAZ2B block inconclusive, HP1b binding inh inconclusive, G9a block inconclusive
O=C(CNC(=O)c1cccc(F)c1)OCC(=O)N1CCCCC1	G9a block 16µM
CCCCN=Cc1sc2ccc(OCC)cc2c1O	BAZ2B block 79µM, JMJD2A Tudor 28µM, HP1b binding inh inconclusive, G9a block inconclusive
C/C(=N\Nc1nncc2ccccc12)c1ccc(O)cc1	BAZ2B block inconclusive, JMJD2A Tudor inconclusive, G9a block inconclusive
Cc1ccc2cc(CN(CC(C)C)S(=O)(=O)c3ccccc3)c(=O)[nH]c2c1	none
CCCCCn1c(N2CCN(c3cccc(Cl)c3)CC2)nc2c1c(=O)[nH]c(=O)n2C	JMJD2A Tudor inconclusive
CN1CCN(C(=S)NCCc2ccccc2)CC1	BAZ2B block 45µM, JMJD2A Tudor 4.5µM, HP1b binding inh 56µM, G9a block 6.3µM
CC1=C(C(=O)OC(C)C)C(c2c(O)ccc3ccccc23)NC(=O)N1 (stereo not given)	none
COC(Cc1nnc(SC)n1-c1ccc(Cl)cc1)OC	none
C/C(=N\Nc1nnc(C)c(=O)[nH]1)C(=O)O	BAZ2B block 13µM, JMJD2A Tudor inconclusive
Cn1c(=O)c2[nH]c(N3CCN(c4cccc(O)c4)CC3)nc2n(C)c1=O	none
COc1cc(/C=N/NC(=O)CCn2nc(C)cc2C)ccc1O	none
O=C(CCCSc1nc2ccccc2[nH]1)NCc1ccccc1Cl	HP1b binding inh inconclusive, G9a block 35.5µM
CN1C(=O)NC(c2ccc([N+](=O)[O-])cc2)C2=C1CC(C)(C)CC2=O (stereo not given)	none
CC(=O)c1ccc(S(=O)(=O)NC2CCCCCCC2)cc1	none
CC1(C)Cc2c(C#N)c(N)n(-c3ccccc3)c(=O)c2CO1	none
COCCn1c(-c2ccccc2)cnc1SCC(=O)Nc1cccc2ccccc12	BAZ2B block 45µM, JMJD2A Tudor 50µM, HP1b binding inh inconclusive, G9a block 32µM
COC(=O)c1ccc(CN2CCCCC2)cc1	none (no result: G9a block)
CSc1ccc(CNC(=O)c2ccc3c(c2)N(C)C(=O)C2CCCCN32)cc1 (stereo not given)	none (no result: Sfp inh)
